Drawing on ChEMBL document CHEMBL3988442, “University of Dundee, Small-Polar-MMV Screening Library” (2021), this text covers Percent Effect for eleven molecules.

For some of these results: Results with a measured potency or affinity are listed apart.

Common to all, as to design: scale not given: direction of the effect not stated beside the values
The target in assay [1] is Protein translocase subunit SecA (Escherichia coli (strain K12)) (UniProt P10408). Put plainly: Assay to Identify E. coli SecA ATPase Inhibitors. It is filed as functional. The conditions noted are these: 30 µM.
Sequence of Protein translocase subunit SecA (Escherichia coli (strain K12)) (P10408 whole entry): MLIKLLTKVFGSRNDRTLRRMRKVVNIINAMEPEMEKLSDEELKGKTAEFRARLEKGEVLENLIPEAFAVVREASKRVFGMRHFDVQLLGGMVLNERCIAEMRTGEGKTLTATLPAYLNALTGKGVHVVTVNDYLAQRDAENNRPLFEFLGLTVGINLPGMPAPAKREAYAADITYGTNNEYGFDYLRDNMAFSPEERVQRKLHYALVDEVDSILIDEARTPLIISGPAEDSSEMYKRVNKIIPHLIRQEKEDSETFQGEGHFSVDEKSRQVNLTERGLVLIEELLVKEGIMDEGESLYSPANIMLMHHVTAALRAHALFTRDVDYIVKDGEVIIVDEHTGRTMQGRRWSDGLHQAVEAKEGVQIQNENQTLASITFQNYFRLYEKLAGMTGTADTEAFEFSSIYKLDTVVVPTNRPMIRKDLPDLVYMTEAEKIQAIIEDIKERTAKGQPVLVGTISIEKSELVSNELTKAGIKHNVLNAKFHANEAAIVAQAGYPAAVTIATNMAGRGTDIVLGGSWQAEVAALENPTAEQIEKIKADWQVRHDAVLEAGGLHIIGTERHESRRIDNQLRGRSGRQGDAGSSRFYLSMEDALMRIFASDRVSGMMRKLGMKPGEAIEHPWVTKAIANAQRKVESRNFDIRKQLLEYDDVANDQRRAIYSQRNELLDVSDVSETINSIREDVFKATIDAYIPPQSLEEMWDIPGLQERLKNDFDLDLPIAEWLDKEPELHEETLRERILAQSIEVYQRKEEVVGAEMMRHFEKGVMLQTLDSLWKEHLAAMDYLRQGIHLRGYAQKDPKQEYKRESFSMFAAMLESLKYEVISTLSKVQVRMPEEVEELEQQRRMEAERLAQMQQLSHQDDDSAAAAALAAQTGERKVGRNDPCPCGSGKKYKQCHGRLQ
Assay [2] has as its target T1, Ubiquitin-activating enzyme e1, putative (Leishmania donovani (strain BPK282A1)) (UniProt E9BSI1).
T1 sequence (whole entry): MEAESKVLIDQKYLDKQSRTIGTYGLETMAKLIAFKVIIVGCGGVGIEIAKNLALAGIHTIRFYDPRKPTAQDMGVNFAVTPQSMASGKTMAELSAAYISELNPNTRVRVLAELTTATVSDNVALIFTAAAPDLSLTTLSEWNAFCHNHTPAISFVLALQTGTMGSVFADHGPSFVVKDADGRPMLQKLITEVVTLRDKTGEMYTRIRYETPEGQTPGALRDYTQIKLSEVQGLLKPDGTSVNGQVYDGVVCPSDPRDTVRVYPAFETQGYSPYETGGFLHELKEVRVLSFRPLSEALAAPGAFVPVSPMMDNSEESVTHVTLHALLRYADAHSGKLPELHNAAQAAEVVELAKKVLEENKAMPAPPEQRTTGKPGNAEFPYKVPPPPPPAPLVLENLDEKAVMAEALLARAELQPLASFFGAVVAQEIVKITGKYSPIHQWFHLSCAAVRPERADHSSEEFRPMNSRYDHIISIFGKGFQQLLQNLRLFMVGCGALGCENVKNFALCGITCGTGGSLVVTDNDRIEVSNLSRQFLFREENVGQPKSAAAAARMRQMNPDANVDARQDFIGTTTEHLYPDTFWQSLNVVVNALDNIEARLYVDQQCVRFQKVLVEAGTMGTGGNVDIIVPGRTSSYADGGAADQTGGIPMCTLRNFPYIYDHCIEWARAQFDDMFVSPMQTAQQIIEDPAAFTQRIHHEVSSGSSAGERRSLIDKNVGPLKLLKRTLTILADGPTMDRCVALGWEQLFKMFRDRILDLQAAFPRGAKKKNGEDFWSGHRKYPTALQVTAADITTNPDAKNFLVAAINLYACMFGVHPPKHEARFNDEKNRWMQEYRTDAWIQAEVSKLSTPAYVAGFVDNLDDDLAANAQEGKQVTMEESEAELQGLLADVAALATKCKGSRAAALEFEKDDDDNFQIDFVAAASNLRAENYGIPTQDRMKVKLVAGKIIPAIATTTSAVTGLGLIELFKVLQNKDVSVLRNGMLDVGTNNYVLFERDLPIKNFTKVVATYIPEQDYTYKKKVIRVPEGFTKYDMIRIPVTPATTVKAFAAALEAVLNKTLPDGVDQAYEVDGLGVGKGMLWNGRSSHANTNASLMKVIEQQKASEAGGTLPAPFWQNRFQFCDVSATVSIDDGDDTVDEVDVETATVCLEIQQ
In words: Leishmania donovani Ubiquitin Activating Enzyme (LdE1). In kind it is functional. Conditions: 30 µM.

In assay [3] the target is AMP-activated protein kinase, AMPK (Homo sapiens) (UniProt P54646+O43741+P54619+Q9UGJ0+Q9Y478+Q13131+Q9UGI9). Put plainly: AMP-dependent Kinase enzyme assay. An in vitro enzyme assay that detects ADP turnover that is directly proportional to AMPK activity. This uses naive AMPK that is activated during the assay with MK-8722. It is filed as functional. The conditions noted are these: 30 µM.

For assay [4], the target named is Sialic acid-binding Ig-like lectin 9 (Homo sapiens) (UniProt Q9Y336). In words: Hs-Siglec9 ALPHAscreen SOP 20170721. The conditions noted are these: 10 µM. For orientation: In Alpha technology, singlet oxygen from a donor bead excites a nearby acceptor bead.
Sequence of Sialic acid-binding Ig-like lectin 9 (Homo sapiens) (Q9Y336 whole entry): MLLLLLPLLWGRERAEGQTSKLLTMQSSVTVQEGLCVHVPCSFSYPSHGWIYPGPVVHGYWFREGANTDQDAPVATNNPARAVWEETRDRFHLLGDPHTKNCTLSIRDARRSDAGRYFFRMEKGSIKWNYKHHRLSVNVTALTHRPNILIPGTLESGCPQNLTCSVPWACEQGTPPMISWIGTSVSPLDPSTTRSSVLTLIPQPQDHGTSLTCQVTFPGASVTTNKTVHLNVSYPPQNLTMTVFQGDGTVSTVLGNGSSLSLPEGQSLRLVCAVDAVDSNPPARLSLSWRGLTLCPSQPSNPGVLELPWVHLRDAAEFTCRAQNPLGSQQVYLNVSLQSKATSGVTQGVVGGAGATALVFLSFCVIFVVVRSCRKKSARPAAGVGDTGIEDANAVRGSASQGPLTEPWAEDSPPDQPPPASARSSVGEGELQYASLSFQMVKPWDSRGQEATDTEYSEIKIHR
The subject of another assay is Trypanosoma cruzi. In words: Trypanosoma cruzi phosphomannomutase and mannose-1-phosphate guanylyltransferase assay. It is filed as functional. Conditions: 10 µM.
The target in assay [5] is T2, Arginase-2, mitochondrial (Homo sapiens) (UniProt P78540).
T2 sequence (whole entry): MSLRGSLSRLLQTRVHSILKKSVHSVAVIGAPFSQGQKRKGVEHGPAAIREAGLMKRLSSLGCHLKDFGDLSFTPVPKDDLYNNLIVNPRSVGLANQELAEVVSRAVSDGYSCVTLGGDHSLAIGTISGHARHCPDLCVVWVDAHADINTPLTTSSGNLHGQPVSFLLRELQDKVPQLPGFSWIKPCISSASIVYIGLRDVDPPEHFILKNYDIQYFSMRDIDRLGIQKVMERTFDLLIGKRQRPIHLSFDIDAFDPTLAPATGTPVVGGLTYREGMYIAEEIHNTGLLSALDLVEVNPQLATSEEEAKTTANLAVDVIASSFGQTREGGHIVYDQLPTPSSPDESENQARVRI
In words: in vitro enzyme assay to detect the production of urea directly proportional to the activity of Arginase II. Also: in the data most compounds retested in dose-response had high values. It is filed as functional. Conditions: 33.3 µM.

Assay [6] has as its target T3, Proteasome subunit beta (Trypanosoma cruzi) (UniProt O96673).
T3 sequence (whole entry): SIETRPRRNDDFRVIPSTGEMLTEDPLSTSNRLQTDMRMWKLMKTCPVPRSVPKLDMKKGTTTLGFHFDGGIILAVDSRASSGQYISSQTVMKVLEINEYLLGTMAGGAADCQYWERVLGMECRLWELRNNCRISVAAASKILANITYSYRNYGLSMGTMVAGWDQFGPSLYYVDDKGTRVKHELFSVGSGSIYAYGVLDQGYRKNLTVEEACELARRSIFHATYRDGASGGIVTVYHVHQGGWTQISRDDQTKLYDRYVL
Put plainly: Trypanosoma cruzi proteasome chymotrypsin-like activity (TcProtChymo) assay. Also: in the data most compounds retested in dose-response had high values. In kind it is functional. The conditions noted are these: 9.37 µM.

The species entered for a further assay is Homo sapiens. Put plainly: To identify inhibition of the IFN signalling (Jak-Stat) pathway via expression of an eGFP reporter gene under the control of an IFN-stimulated response element (ISRE) containing MxA promoter. In kind it is functional. The conditions noted are these: 30 µM. A general note: Reporter assays use an easily measured gene product as a stand-in for the process of interest.

Assay [7] deals with T4, Tyrosyl-tRNA synthetase, putative (Trypanosoma cruzi (strain CL Brener)) (UniProt Q4DSP6).
T4 sequence (whole entry): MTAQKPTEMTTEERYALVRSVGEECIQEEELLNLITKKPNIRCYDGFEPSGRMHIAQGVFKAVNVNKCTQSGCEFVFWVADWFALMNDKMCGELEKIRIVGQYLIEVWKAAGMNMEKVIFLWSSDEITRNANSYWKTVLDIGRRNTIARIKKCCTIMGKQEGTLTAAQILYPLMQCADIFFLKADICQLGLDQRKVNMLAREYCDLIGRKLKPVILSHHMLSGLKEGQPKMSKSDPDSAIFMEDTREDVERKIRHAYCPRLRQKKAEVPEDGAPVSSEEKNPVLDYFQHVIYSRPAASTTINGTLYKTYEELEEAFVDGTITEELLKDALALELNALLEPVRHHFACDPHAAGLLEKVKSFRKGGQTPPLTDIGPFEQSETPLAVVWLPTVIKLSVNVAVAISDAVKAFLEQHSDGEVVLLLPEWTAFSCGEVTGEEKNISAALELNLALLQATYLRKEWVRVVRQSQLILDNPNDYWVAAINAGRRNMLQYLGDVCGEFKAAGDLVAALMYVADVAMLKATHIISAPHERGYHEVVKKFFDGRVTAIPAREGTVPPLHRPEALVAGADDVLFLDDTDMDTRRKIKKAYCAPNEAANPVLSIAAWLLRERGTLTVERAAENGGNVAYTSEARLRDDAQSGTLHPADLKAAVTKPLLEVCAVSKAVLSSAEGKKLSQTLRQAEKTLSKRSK
In words: Trypanosoma cruzi tyrosyl tRNA synthetase (TcYRS) _High Tyrosine SOP. Also: in the data most compounds retested in dose-response had high values. It is filed as functional. Conditions: 30 µM.

Assay [8] addresses T4, Tyrosyl-tRNA synthetase, putative (Trypanosoma cruzi (strain CL Brener)). In words: Trypanosoma cruzi tyrosyl tRNA synthetase (TcYRS) SOP. In kind it is functional. Conditions: 30 µM.
For assay [9], the target named is Chromo domain-containing protein 1 (Saccharomyces cerevisiae (strain ATCC 204508 / S288c) (Baker's yeast)) (UniProt P32657). In words: ScCHD-1 Enzyme Inhibition Assay. Also: in the data most compounds retested in dose-response had high values. It is filed as functional. Conditions: 30 µM.
Sequence of Chromo domain-containing protein 1 (Saccharomyces cerevisiae (strain ATCC 204508 / S288c) (Baker's yeast)) (P32657 whole entry, the tested form may be a part): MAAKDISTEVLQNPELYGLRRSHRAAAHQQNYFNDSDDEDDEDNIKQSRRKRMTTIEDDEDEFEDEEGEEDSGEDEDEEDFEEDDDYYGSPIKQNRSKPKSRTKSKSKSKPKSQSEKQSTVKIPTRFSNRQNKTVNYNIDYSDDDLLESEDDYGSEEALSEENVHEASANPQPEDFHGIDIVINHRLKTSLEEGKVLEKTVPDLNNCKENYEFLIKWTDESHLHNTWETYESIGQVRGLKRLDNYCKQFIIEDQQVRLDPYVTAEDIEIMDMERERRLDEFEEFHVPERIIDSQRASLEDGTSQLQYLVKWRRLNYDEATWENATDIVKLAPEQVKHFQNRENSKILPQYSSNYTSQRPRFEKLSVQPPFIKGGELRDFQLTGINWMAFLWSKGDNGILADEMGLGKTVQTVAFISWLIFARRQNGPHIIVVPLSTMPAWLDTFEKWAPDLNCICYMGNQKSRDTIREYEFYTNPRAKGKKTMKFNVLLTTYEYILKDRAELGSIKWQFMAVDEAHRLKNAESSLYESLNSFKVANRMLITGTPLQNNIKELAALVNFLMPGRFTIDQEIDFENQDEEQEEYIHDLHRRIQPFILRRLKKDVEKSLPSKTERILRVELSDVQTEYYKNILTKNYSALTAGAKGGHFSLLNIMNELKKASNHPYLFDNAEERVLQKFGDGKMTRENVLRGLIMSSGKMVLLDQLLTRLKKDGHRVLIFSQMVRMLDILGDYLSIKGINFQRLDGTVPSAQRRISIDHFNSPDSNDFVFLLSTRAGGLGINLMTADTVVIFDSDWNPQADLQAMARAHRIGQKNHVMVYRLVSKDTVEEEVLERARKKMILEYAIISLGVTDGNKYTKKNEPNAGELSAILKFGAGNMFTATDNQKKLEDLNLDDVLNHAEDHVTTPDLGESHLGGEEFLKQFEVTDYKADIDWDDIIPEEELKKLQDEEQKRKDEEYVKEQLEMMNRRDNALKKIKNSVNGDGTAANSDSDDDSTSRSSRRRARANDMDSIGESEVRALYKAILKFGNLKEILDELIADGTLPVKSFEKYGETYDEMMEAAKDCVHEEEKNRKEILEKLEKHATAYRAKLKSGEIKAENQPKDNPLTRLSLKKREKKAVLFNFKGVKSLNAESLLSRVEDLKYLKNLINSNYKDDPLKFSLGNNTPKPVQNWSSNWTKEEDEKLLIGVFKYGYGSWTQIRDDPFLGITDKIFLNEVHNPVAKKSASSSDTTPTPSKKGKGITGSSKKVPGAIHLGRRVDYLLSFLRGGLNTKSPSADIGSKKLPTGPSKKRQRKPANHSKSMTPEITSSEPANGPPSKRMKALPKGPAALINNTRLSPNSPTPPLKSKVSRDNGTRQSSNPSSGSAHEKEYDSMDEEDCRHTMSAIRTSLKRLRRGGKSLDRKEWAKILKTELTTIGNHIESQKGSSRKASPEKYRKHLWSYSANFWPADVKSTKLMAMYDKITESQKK

As to `CC(C)n1ncc2c1NC(=O)CC21C(=O)Nc2c(Cl)cccc21` (stereo unspecified), the Percent Effect was -1.42% in assay [1]; -1.33% in assay [2]; 3.7% in assay [3]; 7% in assay [4]; -0.393% with Trypanosoma cruzi; -6.87% in assay [5]. In addition, the Percent Effect is 0.185% in [6]; 34% in the assay filed under Homo sapiens; 1.06% in [7]; 2.56% in assay [8]; -2% in assay [9].

Regarding `NC(=O)C1CCN(Cc2cccc(NC(=O)c3ccsc3)c2)CC1`, the Percent Effect in assay [1] was -6.14%; in assay [2], 2.67%; in assay [3], -1.03%; in assay [4], 5.05%; in the assay on Trypanosoma cruzi, 3.99%; in [5], -2.08%. In addition, the Percent Effect in assay [6] is 7.85%; in the assay filed under Homo sapiens, 17%; in assay [7], 7.1%; in assay [8], 13.6%; in assay [9] it was -5.67%.

Regarding `Cc1cnc2c(S(=O)(=O)NCC3CCS(=O)(=O)C3)cccc2c1` (stereo unspecified), the Percent Effect is -3.39% in [1]; 21.1% in assay [2]; -0.0656% in assay [3]; -5% in assay [4]; 6.26% in the assay with Trypanosoma cruzi; 3.24% in assay [5]. Further, the Percent Effect was 16.8% in [6]; 7.48% in the assay filed under Homo sapiens; 7.39% in assay [7]; 23.5% in [8]; -10.9% in assay [9].

On to `Oc1nc(N2CCOCC2)nc2c1CCN(Cc1cccnc1)CC2`, for which the Percent Effect in assay [1] was -4.93%; in assay [2], 6.76%; in assay [3], 7.05%; in [4] it was 1.25%; in the assay on Trypanosoma cruzi it was -1.98%; in assay [5] it was -3.48%. In addition, the Percent Effect in assay [6] is 5.15%; in the assay listed under Homo sapiens, 3.87%; in assay [7] it was 4.3%; in assay [8], 11.7%; in assay [9] it was -8.38%.

Regarding `Cc1nc(COc2cccc(C#N)c2)no1`, the Percent Effect was -1.52% in assay [1]; 21.1% in assay [2]; -5.19% in assay [3]; 8.22% in assay [4]; 5.13% in the assay on Trypanosoma cruzi; -0.36% in [5]. The Percent Effect in assay [6] is 8.21%; in the assay listed under Homo sapiens, -0.09%; in assay [7], 10.3%; in assay [8], 25.9%; in assay [9], -8.11%.

As for `O=C(NC1CCCC1)NC1CCC(C(=O)N2CCSCC2)CC1` (stereo unspecified), the Percent Effect in assay [1] is -4.05%; in assay [2] it was 2.6%; in assay [3] it was 5.55%; in assay [4] it was 0.598%; with Trypanosoma cruzi, -5.61%; in [5], -2.76%. Also, the Percent Effect in assay [6] is 3.33%; in the assay filed under Homo sapiens, 23.7%; in [7] it was 2.15%; in assay [8] it was -1.24%; in assay [9], -0.623%.

Take `Cc1nn(C)c(C)c1C1COCCN1c1ncnc2sccc12` (stereo unspecified): the Percent Effect in assay [1] is -2.31%; in assay [2], -2.67%; in assay [3], -0.892%; in assay [4], -4.05%; in the assay with Trypanosoma cruzi it was -0.487%; in assay [5], -2.08%. Also, the Percent Effect in assay [6] was 10.1%; in the assay listed under Homo sapiens, 31.3%; in assay [7], 1.64%; in [8], 3.7%; in assay [9], -1.49%.

On to `Cc1cc(NC(=O)CN2CCc3cnc(C)nc3C2)on1`, for which the Percent Effect in assay [1] was -3.81%; in [2] it was 5.26%; in assay [3], -27.9%; in [4], 2.68%; with Trypanosoma cruzi, 7.75%; in assay [5], 1.8%. Also, the Percent Effect was 9.39% in assay [6]; -5.85% in the assay listed under Homo sapiens; 8.37% in assay [7]; 16.1% in assay [8]; -7.97% in [9].

Regarding `O=C(c1cscn1)N1CCC2(CCN(Cc3cccs3)CC2)C1`, the Percent Effect in assay [1] was -5.71%; in assay [2], 8.11%; in assay [3], 6.09%; in [4], -2.27%; with Trypanosoma cruzi, 0.489%; in [5] it was 2.23%. Moreover, the Percent Effect in assay [6] came out at 19%; in the assay filed under Homo sapiens, 9.36%; in assay [7], 1.08%; in assay [8] it was 15.4%; in [9], 0.482%.

With `Cc1cc(O)nc(C2CCCN(Cc3ccncc3)C2)n1` (stereo unspecified), the Percent Effect is -0.276% in [1]; 14.9% in [2]; 4.7% in assay [3]; -7.91% in assay [4]; 3.75% in the assay with Trypanosoma cruzi; -0.696% in assay [5]. The Percent Effect in [6] is 10.4%; in the assay listed under Homo sapiens it was -0.951%; in [7], 1.07%; in [8] it was 11.7%; in assay [9] it was -12.3%.

Consider `O=C(N[C@@H]1CN(c2ncccn2)C[C@@H]2CCCO[C@@H]21)c1cnccn1`, for which the Percent Effect was -0.31% in assay [1]; 8% in [2]; 1.89% in [3]; 11.3% in [4]; -1.74% with Trypanosoma cruzi; -48.6% in assay [5]. In addition, the Percent Effect is 7.18% in [6]; 10.6% in the assay filed under Homo sapiens; -7.29% in assay [7]; 20% in [8]; -6.1% in [9].
